Assay results from PubChem BioAssay AID2419 (Southern Research Specialized Biocontainment Screening …, 2010).
Entries with a potency or affinity are not part of this list. Activity calls are given as the source filed them. No rule for the calls is given here.

assay: antiviral activity against WNV, CPE read-out – cell-based (AID 2419); details: West Nile virus-infected cells, active compounds read high; at 200 µM unless noted

Max CPE inhibition, inactive:
OC1c2cc(I)ccc2N=C2CCCN21 (centres undefined) 0.77% [at 0.39 µM]
OC1c2cc(Cl)cc(Cl)c2N=C2CCCN21 (centres undefined) 1.94% [at 0.78 µM]
O=C(CSc1nc2ccccc2c(=O)n1-c1ccc(F)cc1F)Nc1ccc(N2CCOCC2)cc1 1.05% [at 0.39 µM]
COc1ccc(Cn2nc(C)cc2OC(=O)c2c(F)cccc2F)cc1 1.63%
COc1ccc(Cn2nc(C)cc2OC(=O)c2ccccc2)cc1 1.5%
OC1c2cc(Br)ccc2N=C2CCCCN21 (centres undefined) 0.62% [at 3.13 µM]
O=C(CSc1nc2cccc(I)c2c(=O)n1-c1ccccc1)Nc1ccc2c(c1)CCC2 3.08%
O=C(CSc1nc2cccc(F)c2c(=O)n1-c1ccccc1)Nc1ccc2c(c1)CCC2 2.29% [at 25 µM]
Cc1ccc2nc(SCC(=O)Nc3ccc4c(c3)CCC4)n(-c3ccccc3)c(=O)c2c1 6.42% [at 25 µM]
OC1c2c(F)cccc2N=C2CCCN21 (centres undefined) 0.91% [at 0.39 µM]
Cc1cc(OC(=O)c2c(F)cccc2F)n(Cc2ccccc2)n1 1.92%
Cc1cccc2c(=O)n(-c3ccccc3)c(SCC(=O)Nc3ccc4c(c3)CCC4)nc12 2.82% [at 25 µM]
O=C(CSc1nc2ccccc2c(=O)n1-c1ccc(F)cc1)Nc1ccc2c(c1)CCC2 29.6% [at 100 µM]
OC1c2c(F)cccc2N=C2CCCCCN21 (centres undefined) 1.99% [at 0.39 µM]
